# Measured values published in the supplement of paper PMC6522484.
# ± gives the standard deviation of the averaged measurements.
# Tests used:
# DLD1 [1] = experiment: cell viability (CellTiter-Glo) relative to plate median (fraction of plate median); higher = more viable cells; conditions: 5 µM; treatment time 24 h; reporter: 7TFP
# Procedure, shortened: (§1)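 Colorectal cancer lines with stably integrated lentiviral TCF/Wnt firefly luciferase reporters received library compounds at a final 5 µM, 24 h after seeding into 384-well plates, for a 24 h exposure. Reported figures are plate-median-normalised firefly luciferase or CellTiterGlo luminescence per well. They average two independent replicates.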
# HCT116 = experiment: as above; conditions: 5 µM; treatment time 24 h; reporter: TCF4/Wnt
# Procedure, shortened: as §1
# SW480 [2] = experiment: as above; conditions: 5 µM; treatment time 24 h; reporter: 7TFP
# Procedure, shortened: as §1
# DLD1 [3] = experiment: TCF/Wnt firefly luciferase reporter signal relative to plate median (fraction of plate median); higher = higher Wnt reporter signal; conditions: 5 µM; treatment time 24 h; reporter: 7TFP
# Procedure, shortened: as §1
# SW480 [4] = experiment: as above; conditions: 5 µM; treatment time 24 h; reporter: 7TFP
# Procedure, shortened: as §1
Structure (SMILES),cell viability (DLD1 [1]),cell viability (HCT116),cell viability (SW480 [2]),TCF/Wnt firefly luciferase reporter signal (DLD1 [3]),TCF/Wnt firefly luciferase reporter signal (SW480 [4])
CC(=O)O[C@]1(C(C)=O)CC[C@H]2[C@@H]3C=C(Cl)C4=CC(=O)[C@@H]5C[C@@H]5[C@]4(C)[C@H]3CC[C@@]21C,1 ± 0.035,0.96 ± 0.086,0.948 ± 0.0028,0.81 ± 0.052,0.923 ± 0.22
O=c1cc[nH]c(=S)[nH]1,1.03 ± 0.073,1.04 ± 0.061,0.956 ± 0.076,1.03 ± 0.014,1.02 ± 0.028
COC(=O)[C@H](Cc1ccccc1)NC(=O)[C@@H](N)CC(=O)O,0.952 ± 0.082,1.08 ± 0.11,1.06 ± 0.014,1.045 ± 0.0071,0.985 ± 0.14
CN[C@@H]1[C@@H](O[C@H]2O[C@H](CO)[C@@H](N)[C@H](O)[C@H]2O)OC2C[C@@H](N)[C@@H](O[C@H]3[C@H](O)[C@@H](O)[C@H](N)C[C@@H]3N)OC2[C@@H]1O (stereo not given in full),0.893 ± 0.0028,0.952 ± 0.03,0.965 ± 0.037,1.08 ± 0.028,0.88 ± 0.11
CS(=O)(=O)CCCCN=C=S,0.722 ± 0.18,0.8885 ± 0.00071,0.83 ± 0.03,0.83 ± 0.067,0.867 ± 0.12
Cc1cc(C(C)(C)C)c(O)c(C)c1CC1=NCCN1,0.977 ± 0.047,0.895 ± 0.016,0.972 ± 0.035,1.15 ± 0.13,1.065 ± 0.0071
CCC1(C)OC(=O)N(C)C1=O (stereo not given),1.04 ± 0.014,0.873 ± 0.078,0.908 ± 0.0028,0.965 ± 0.0085,0.956 ± 0.076
CC(N)CCCC(C)(C)O (stereo not given),1.01 ± 0.092,0.955 ± 0.078,0.933 ± 0.022,1.03 ± 0.021,1.04 ± 0.035
COC1=C(OC)C(=O)C(C/C=C(\C)CC/C=C(\C)CC/C=C(\C)CC/C=C(/C)CC/C=C(\C)CC/C=C(\C)CC/C=C(\C)CC/C=C(\C)CC/C=C(\C)CCC=C(C)C)=C(C)C1=O,1.02 ± 0.035,0.993 ± 0.067,1.115 ± 0.0071,0.98 ± 0.057,0.923 ± 0.15
C=C1CCC2C(CC2(C)C)C(=O)CCC1O (stereo not given),0.969 ± 0.037,0.962 ± 0.023,0.97 ± 0.0014,0.932 ± 0.025,0.9285 ± 0.0064
CC(=O)O[C@@H]1c2c(ccc3ccc(=O)oc23)OC(C)(C)[C@@H]1OC(=O)CC(C)C,0.979 ± 0.044,1.02 ± 0.029,0.931 ± 0.059,0.875 ± 0.066,0.959 ± 0.054
CC(C)NNC(=O)c1ccncc1,1.02 ± 0.029,0.992 ± 0.054,1 ± 0.083,1.07 ± 0.042,1.01 ± 0.021
O=C1CC(c2ccc(O)c(O)c2)Oc2cc(O)cc(O)c21 (stereo not given),1.04 ± 0.14,1.08 ± 0.057,0.973 ± 0.095,0.912 ± 0.011,0.862 ± 0.0014
CC(=O)/C(=C\c1ccccc1)CC(=O)O,0.984 ± 0.037,1.03 ± 0.047,1 ± 0.05,0.894 ± 0.0085,0.996 ± 0.02
N[C@H]1C(O)O[C@H](CO)[C@@H](O)[C@@H]1O (stereo not given in full),0.973 ± 0.037,0.993 ± 0.024,0.99 ± 0.013,1.12,1.06 ± 0.021
